Values joined by “and” are separate entries in the source; they are usually repeats but may differ in a detail not shown here. Identical values can stand only once. Numbered stars: 1 amine (or outer) side, 2 acyl side, 3 side chain; on linkers, the order of the positions; unused ones are H or OH. Bridge positions count the residues as written; N and C are the ends. Square brackets hold non-standard residues; d marks the D form. Peptide text beside a SMILES is read from it. I, II: the chains in the order shown. Hexamethylenediamine = C(CCCN[*:2])CCN[*:1]; Dip = N[C@H](C(=O)O)C(c1ccccc1)c1ccccc1; Chg = N[C@H](C(=O)O)C1CCCCC1; NMeA = CN[C@@H](C)C(=O)O
Assays:
Details in all cases: Compound concentration 20.0 uM, Protein concentration 2.0 uM, Result type QC Liability
[1] = molecular target: Tyrosine-protein kinase ABL1 (Homo sapiens) (UniProt P00519)
Tyrosine-protein kinase ABL1 (Homo sapiens), sequence (P00519 whole entry): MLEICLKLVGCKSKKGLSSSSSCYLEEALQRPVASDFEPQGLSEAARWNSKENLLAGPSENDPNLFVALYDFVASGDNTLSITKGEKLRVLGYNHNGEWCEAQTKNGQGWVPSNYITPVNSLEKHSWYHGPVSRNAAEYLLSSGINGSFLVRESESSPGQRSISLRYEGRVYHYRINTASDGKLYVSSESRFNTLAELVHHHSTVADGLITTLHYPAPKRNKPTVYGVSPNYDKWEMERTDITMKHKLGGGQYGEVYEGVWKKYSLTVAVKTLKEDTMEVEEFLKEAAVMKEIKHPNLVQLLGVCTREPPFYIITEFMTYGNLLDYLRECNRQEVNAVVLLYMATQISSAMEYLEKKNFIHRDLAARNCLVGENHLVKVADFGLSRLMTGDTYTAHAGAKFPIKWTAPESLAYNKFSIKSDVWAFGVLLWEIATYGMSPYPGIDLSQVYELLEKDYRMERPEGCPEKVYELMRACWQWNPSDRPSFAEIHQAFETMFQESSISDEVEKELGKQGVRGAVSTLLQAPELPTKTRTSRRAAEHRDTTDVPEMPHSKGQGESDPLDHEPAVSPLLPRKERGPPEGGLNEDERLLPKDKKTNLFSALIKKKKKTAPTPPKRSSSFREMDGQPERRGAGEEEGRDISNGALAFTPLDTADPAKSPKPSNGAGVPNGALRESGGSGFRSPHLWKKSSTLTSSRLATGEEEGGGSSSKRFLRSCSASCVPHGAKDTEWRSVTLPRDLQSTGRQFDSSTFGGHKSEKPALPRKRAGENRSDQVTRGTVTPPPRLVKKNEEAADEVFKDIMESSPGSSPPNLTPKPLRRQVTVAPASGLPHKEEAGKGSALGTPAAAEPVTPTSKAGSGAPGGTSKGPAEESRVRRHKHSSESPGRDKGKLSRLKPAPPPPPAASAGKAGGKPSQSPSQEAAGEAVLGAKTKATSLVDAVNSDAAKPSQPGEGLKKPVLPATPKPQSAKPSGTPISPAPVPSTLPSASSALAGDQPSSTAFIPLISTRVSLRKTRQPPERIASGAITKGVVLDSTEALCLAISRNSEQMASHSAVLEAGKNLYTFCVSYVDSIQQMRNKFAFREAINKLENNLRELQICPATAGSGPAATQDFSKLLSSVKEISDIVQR

[2] = molecular target: Cyclin-dependent kinase 2 (Homo sapiens) (UniProt P24941)
[3] = molecular target: Casein kinase I isoform delta (Homo sapiens) (UniProt P48730)
Casein kinase I isoform delta (Homo sapiens), sequence (P48730 whole entry, looked up, canonical isoform): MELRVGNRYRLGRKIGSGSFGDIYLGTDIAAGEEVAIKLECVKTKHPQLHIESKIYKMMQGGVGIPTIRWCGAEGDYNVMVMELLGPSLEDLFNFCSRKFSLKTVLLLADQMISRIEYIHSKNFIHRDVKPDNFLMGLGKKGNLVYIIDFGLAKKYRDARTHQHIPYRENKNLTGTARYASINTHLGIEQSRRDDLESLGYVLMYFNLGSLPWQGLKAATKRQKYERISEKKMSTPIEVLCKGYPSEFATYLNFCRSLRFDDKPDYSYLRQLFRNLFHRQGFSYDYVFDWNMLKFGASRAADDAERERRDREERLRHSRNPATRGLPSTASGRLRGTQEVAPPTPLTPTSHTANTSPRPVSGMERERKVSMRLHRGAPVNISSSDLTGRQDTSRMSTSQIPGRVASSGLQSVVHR

[4] = molecular target: Glycogen synthase kinase-3 beta (Homo sapiens) (UniProt P49841)
Glycogen synthase kinase-3 beta (Homo sapiens), sequence (P49841 whole entry, looked up): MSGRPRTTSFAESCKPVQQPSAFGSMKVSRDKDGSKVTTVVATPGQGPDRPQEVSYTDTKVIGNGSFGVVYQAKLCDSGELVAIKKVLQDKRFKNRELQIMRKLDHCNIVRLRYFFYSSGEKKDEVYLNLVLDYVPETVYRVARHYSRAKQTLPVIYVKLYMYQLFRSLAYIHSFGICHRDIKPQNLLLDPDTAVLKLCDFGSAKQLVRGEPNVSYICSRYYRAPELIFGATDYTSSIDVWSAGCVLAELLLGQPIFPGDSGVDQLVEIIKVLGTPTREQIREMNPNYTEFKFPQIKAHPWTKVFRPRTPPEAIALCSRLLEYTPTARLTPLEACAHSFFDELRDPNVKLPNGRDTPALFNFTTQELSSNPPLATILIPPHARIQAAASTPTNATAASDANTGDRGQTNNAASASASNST

[5] = molecular target: Mitogen-activated protein kinase 1 (Homo sapiens) (UniProt P28482)
Mitogen-activated protein kinase 1 (Homo sapiens), sequence (P28482 whole entry): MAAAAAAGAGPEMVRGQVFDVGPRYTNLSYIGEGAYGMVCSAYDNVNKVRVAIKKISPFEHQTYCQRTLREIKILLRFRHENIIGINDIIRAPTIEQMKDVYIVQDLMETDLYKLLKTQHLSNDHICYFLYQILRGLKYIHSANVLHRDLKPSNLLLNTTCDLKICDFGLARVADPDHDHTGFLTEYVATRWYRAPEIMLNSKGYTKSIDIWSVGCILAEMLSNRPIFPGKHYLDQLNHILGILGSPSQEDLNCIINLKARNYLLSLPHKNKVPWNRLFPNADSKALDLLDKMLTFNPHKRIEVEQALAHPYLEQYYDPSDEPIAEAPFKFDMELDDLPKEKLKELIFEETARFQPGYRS

[6] = molecular target: T1, Aurora kinase A (Homo sapiens) (UniProt O14965)
T1 sequence (whole entry): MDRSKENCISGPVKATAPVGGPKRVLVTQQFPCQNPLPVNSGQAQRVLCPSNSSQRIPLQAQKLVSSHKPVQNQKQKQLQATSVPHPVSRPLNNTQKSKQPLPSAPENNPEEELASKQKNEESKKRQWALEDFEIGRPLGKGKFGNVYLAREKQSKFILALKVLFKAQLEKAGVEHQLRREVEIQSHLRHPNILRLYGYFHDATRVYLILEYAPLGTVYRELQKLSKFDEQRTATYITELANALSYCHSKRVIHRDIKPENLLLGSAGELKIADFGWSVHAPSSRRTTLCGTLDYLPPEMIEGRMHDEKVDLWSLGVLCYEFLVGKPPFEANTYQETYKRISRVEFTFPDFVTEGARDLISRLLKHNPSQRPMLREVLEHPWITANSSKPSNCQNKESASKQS

Compound	ΔTm [1]	ΔTm [2]	ΔTm [3]	ΔTm [4]	ΔTm [5]	ΔTm [6]
COc1ccccc1[C@@H]1CNCCC12CCN(C(=O)[C@](OC)(c1ccccc1)C(F)(F)F)CC2	0.26 °C	0.48 °C	0.35 °C	-1.18 °C	-0.22 °C	-0.11 °C
CC1=C(C(=O)OCCO)[C@@H](c2ccc(C#N)cc2)NC(=O)N1c1cccc(C(F)(F)F)c1	-0.45 °C	-0.38 °C	0.44 °C	-0.19 °C	0.15 °C	-0.11 °C
CC(C)(O)CNC(=O)N1C(=O)N(c2cccc(C(F)(F)F)c2)C2=C(C(=O)CC2)[C@@H]1c1ccc(C#N)cc1	0.02 °C	0.61 °C	0.18 °C	-0.62 °C	0.17 °C	-0.16 °C
CS(=O)(=O)NC(=O)CCC/C=C\C[C@H]1C(=O)C[C@@H](O)[C@@H]1/C=C/[C@@H](O)COc1ccccc1	-0.33 °C	0.46 °C	-0.2 °C	0.54 °C	0.01 °C	-0.19 °C
Cc1csc(S(=O)(=O)N(CC(C)C)c2cc3c(cc2OCc2ccc(C(=O)O)cc2)CCC3)n1	0.11 °C	-0.15 °C	-0.34 °C	0 °C	-0.27 °C	-0.4 °C
CNC(=O)c1ccc2c(c1)NC(=O)/C2=C(\Nc1ccc(CN2CCCCC2)cc1)c1ccccc1	7.98 °C	0.46 °C	0.03 °C	1.71 °C	0.02 °C	3.8 °C
CN1C(=O)Cc2ccc(-c3ccc(C[C@@H](C#N)NC(=O)[C@H]4N[C@@H]5CC[C@H]4C5)c(F)c3)cc21	0.24 °C	0.52 °C	0.41 °C	0.41 °C	0.5 °C	0.8 °C
FC(F)(F)c1ccc(CNc2ccc(Cc3c[nH]c4ncc(Cl)cc34)cn2)cn1	-2.59 °C	1.62 °C	1.05 °C	-0.38 °C	0.93 °C	10.6 °C
Nc1nc(-c2nn(Cc3ccccc3F)c3ncccc23)ncc1C1CC1	0.84 °C	0.56 °C	0.44 °C	-0.21 °C	0.15 °C	0.14 °C
O=C(NCc1ccc(F)cc1)C1CCN(S(=O)(=O)c2cc(Cl)cc(Cl)c2)CC1	0.04 °C	-0.1 °C	0.71 °C	-0.45 °C	0 °C	0.52 °C
C/C(=C\C(=O)Nc1ccccc1C(=O)O)c1ccc2ccccc2c1	-0.72 °C	-0.23 °C	0.09 °C	0 °C	0.8 °C	1.85 °C
CCNC(=O)c1ccc2c(c1)NC(=O)/C2=C(\Nc1ccc(CN(C)C)cc1)c1ccccc1	3.61 °C and 1.55 °C	0.83 °C and 0.42 °C	0.37 °C and -0.02 °C	0.19 °C and -0.61 °C	0.2 °C and 0.17 °C	1.4 °C and 0 °C
COc1ccc2c(O[C@@H]3C[C@H]4C(=O)N[C@]5(C(=O)NS(=O)(=O)C6(C)CC6)CC5/C=C\CCCCC[C@H](NC(=O)c5ccn(C)n5)C(=O)N4C3)cc(OC(C)C)nc2c1C (stereo not given in full)	-0.32 °C	-0.49 °C	-1.66 °C	-4.13 °C	-0.6 °C	-0.12 °C
COc1cc(C)c(S(=O)(=O)N(C)CCOCC(=O)N(C)[C@H]2CCC[C@@H](N3CCN(C)CC3)C2)c(C)c1	-0.63 °C	0.33 °C	0.16 °C	-0.91 °C	-0.21 °C	-0.27 °C
Cc1cc(-c2nc(-c3ccc(OC(F)(F)F)cc3)no2)nn1Cc1ccnc(N2CCN(C3CC3)CC2)c1	0.32 °C	0.39 °C	-1.88 °C	-5.07 °C	0.34 °C	-3.42 °C
O=C(Nc1ccccc1C(=O)O)c1cc(S(=O)(=O)c2ccccc2)ccc1Cl	0.07 °C	1.6 °C	0.6 °C	0.85 °C	0.86 °C	1.09 °C
CCC(=O)N[C@H]1CC[C@@H](C(=O)N(C)c2ccc(-c3nc4ccccc4o3)cc2)C1	0.73 °C	0.83 °C	0.61 °C	-0.48 °C	0.13 °C	0.03 °C
Cc1cc(CN)cc(C)c1-c1ncn(C)c1-c1ccnc2cc(F)ccc12	-0.08 °C	0.32 °C	0.37 °C	-0.11 °C	0.29 °C	0.25 °C
CCN1CCN(Cc2ccc(C(=O)Nc3ccc(C)c(Oc4ccc5c(c4)CC(=O)N5)c3)cc2C(F)(F)F)CC1	12.9 °C	0.01 °C	0.95 °C	0.8 °C	0.26 °C	-1.25 °C
C#Cc1cnc2[nH]cc(-c3cccc4c3CCN4C(=O)[C@@H]3CCCN3C#N)c2c1	5.17 °C	1.31 °C	2.51 °C	2.99 °C	0.55 °C	4.94 °C
CC(=O)c1ccc2c(c1)/C(=C(/Nc1cccc(C#N)c1)c1ccc3c(c1)OCCO3)C(=O)N2	6.24 °C	5.79 °C	1.02 °C	12 °C	0.75 °C	4.32 °C
Fc1ccc(-c2nc(-c3c(F)cccc3F)[nH]c2-c2ccncc2)cc1	4.45 °C	1.7 °C	6.41 °C	7.77 °C	0.52 °C	-0.55 °C
O=C(N[C@H]1CCC[C@H](CO)C1)C1CCN(c2nc3cc(Cl)c(-c4ccc(Cl)cc4)cc3o2)CC1	1.38 °C	-3.19 °C	-6.76 °C	1.1 °C	-10.4 °C	-2.13 °C

Compound	ΔTm [1]	ΔTm [2]	ΔTm [3]	ΔTm [4]	ΔTm [5]	ΔTm [6]
COc1cc2ncnc(Nc3ccc(F)c(Cl)c3)c2cc1OCCN(C)C[C@H](C)O	2.95 °C	0.34 °C	1.99 °C	-0.21 °C	0.43 °C	0.41 °C
CC1CCN(c2ccnc(NCc3cn(C)cn3)n2)CC1	-1.33 °C	0.15 °C	0.29 °C	-0.33 °C	0.75 °C	-0.52 °C
O=C(CNCc1cc2ccccc2[nH]1)N[C@H]1CC[C@@H](c2nc3ccccc3[nH]2)CC1	0.13 °C	0.52 °C	0.18 °C	-0.57 °C	0.34 °C	-0.41 °C
CC(C)Nc1ncnc2cc(OCc3cccc([S@@](C)(=N)=O)c3)c(Br)cc12	2.87 °C	0.49 °C	1.35 °C	-0.51 °C	-0.37 °C	4.25 °C
CN1CCC(C#N)(NC(=O)[C@@H](NC(=O)N2CCOCC2)C(C)(C)C)CC1	-0.07 °C	0.23 °C	0.3 °C	-0.75 °C	0.52 °C	-0.18 °C
Cc1nc(Nc2cnn(C3CCNCC3)c2)nc2c1N(C)C(=O)c1cc3ccccc3cc1N2C	2.1 °C	-1.03 °C	0.48 °C	-0.49 °C	0.6 °C	1.73 °C
CC[C@H](CO)Nc1nc(Nc2cccc(-c3ccccn3)c2)c2ncn(C(C)C)c2n1	7.62 °C	4.37 °C	4.48 °C	1.93 °C	2.21 °C	4.01 °C
O=C(O)c1cc(-c2ccccc2)ccc1O	0.56 °C	0.7 °C	0.85 °C	-0.32 °C	0.04 °C	0.05 °C
NC(=O)c1ccccc1Nc1nc(-c2ccc(N3CCOCC3)cc2)cc2ncccc12	7.91 °C	1.53 °C	3.01 °C	2.43 °C	0.67 °C	10.1 °C
CC(C)NC(=O)[C@H]1CCC[C@H]1Nc1nc(Nc2ccc(C(=O)N(C)C3CCN(C)CC3)cc2)ncc1Cl	10.3 °C and 6.45 °C	1.23 °C and 1.13 °C	0.47 °C and 0.12 °C	0.76 °C and -0.38 °C	0.47 °C and 0.79 °C	15.7 °C and 14.3 °C
Cc1nc2ccccc2c(-c2ccc3c4c(ccnc24)CCO3)c1[C@H](OC(C)(C)C)C(=O)O	-0.44 °C	0.2 °C	0.28 °C	-0.88 °C	0.3 °C	-0.03 °C
COC1(C#Cc2ccc(Cl)c(-c3ncc4c(n3)-c3sc(NC(C)=O)nc3CC4)c2)CCN(C)CC1	0.87 °C	-0.1 °C	1.14 °C	-0.95 °C	0.03 °C	0 °C
Cn1cc(-c2cnc3ccc4ccc(CS(=O)(=O)NCc5ccccn5)cc4c(=O)c3c2)cn1	4.08 °C	0.66 °C	0.15 °C	1.66 °C	-0.33 °C	5.91 °C
Clc1ccc(-c2nc3sccn3c2/C=N/OCc2ccc(Cl)c(Cl)c2)cc1	-0.76 °C	-0.94 °C	-2.09 °C	-0.83 °C	-0.15 °C	-1.05 °C
CN[C@@H](C)C(=O)N[C@H](C(=O)N1CCC[C@H]1C(=O)N[C@H](C(=O)NCCCCCCNC(=O)[C@@H](NC(=O)[C@@H]1CCCN1C(=O)[C@@H](NC(=O)[C@H](C)NC)C1CCCCC1)C(c1ccccc1)c1ccccc1)C(c1ccccc1)c1ccccc1)C1CCCCC1 (I: H-[NMeA][Chg]P[Dip] / II: H-[NMeA][Chg]P[Dip]; linker I:C-II:C via Hexamethylenediamine)	-0.65 °C	-1.8 °C	-0.57 °C	-0.94 °C	-1.01 °C	-1.85 °C
CC1(C)Oc2ncnc(N)c2N=C1c1ccc([C@H]2CC[C@H](CC(=O)O)CC2)cc1	0.89 °C	0.57 °C	-0.19 °C	0.61 °C	0.18 °C	0.25 °C
CCO[C@H](COc1ccc(C(F)(F)F)cc1)CSc1ccc(OCC(=O)O)c(C)c1	0.26 °C	0.43 °C	0.11 °C	-0.41 °C	0.32 °C	-1.04 °C
O=C1Nc2ccc(C(=O)c3ccco3)cc2C1=Cc1cc(Cl)c(O)c(Cl)c1	4.46 °C	0.67 °C	3.71 °C	5.93 °C	0.54 °C	5.03 °C
CC(C)(C[C@H]1CN(S(=O)(=O)c2cccc(C(F)(F)F)c2)c2cc(-c3cc(F)cc(OC(F)F)c3)ccc2O1)C(=O)O	-1.5 °C	-2.02 °C	-2.71 °C	-2.26 °C	-6.9 °C	-3.89 °C
C[C@]12CC[C@@H]3c4ccc(O)cc4CC[C@H]3[C@@H]1C[C@H]1OC(=O)C[C@]12O	-0.2 °C	0.7 °C	0.32 °C	0.78 °C	0.29 °C	0.5 °C
CC(=O)N1CCC(c2ccc(C(=O)NC(=N)N)cc2C(F)(F)F)CC1	-0.81 °C	0.95 °C	0.37 °C	-0.64 °C	0.32 °C	0.44 °C
CC(C)(O)CNC(=O)N1C(=O)N(c2cccc(C(F)(F)F)c2)C2=C(C(=O)CC2)[C@H]1c1ccc(C#N)cc1	0.05 °C	0.79 °C	0.12 °C	0.33 °C	-0.03 °C	0.08 °C
